Results reported in PMC7862700, “An all-to-all approach to the identification of sequence-specific readers for epigenetic DNA modifications on cytosine”.

How the values were obtained:
Test in all cases: DAPPL (digital affinity profiling via proximity ligation, sequencing); 10 mM Tris-HCl pH 7.5, 50 mM NaCl, 1 mM DTT, 4% glycerol, room temperature, 30 min; GST-TFs on glutathione beads, 16-mer random dsDNA library, 0.1% formaldehyde crosslink after washing; high values mean tight binding
Conditions in all cases: protein: recombinant; tags: N-terminal GST; dsDNA, one strand shown
FEV = biological target: T1, FEV (Homo sapiens, UniProt Q99581 1-238)
T1 sequence: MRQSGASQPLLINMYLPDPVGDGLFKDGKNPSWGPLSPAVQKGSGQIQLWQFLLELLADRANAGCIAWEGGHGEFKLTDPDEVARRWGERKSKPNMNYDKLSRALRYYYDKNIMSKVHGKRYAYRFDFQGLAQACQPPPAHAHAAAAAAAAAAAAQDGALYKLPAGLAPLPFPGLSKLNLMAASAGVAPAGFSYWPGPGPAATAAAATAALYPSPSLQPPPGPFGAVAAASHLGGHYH
Method in brief: (§1)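 A tag-only sample was pooled with DNA-barcoded human transcription factors that had been expressed in yeast as GST fusions and captured on glutathione beads. The pools were incubated for 30 min at room temperature with 200 nmole of a random double-stranded 16-mer DNA library in Tris/NaCl/DTT/glycerol buffer, then washed, crosslinked with 0.1% formaldehyde, proximity-ligated (BsaI/T4 ligase, 1 h, 37 °C), PCR-amplified and sequenced on an Illumina NextSeq500. Binding signal is each hexamer's read frequency for a factor divided by its frequency for the tag-only sample.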

ETV5 = ETV5 (Homo sapiens, UniProt P41161 1-510)
Sequence of ETV5 (P41161 whole entry): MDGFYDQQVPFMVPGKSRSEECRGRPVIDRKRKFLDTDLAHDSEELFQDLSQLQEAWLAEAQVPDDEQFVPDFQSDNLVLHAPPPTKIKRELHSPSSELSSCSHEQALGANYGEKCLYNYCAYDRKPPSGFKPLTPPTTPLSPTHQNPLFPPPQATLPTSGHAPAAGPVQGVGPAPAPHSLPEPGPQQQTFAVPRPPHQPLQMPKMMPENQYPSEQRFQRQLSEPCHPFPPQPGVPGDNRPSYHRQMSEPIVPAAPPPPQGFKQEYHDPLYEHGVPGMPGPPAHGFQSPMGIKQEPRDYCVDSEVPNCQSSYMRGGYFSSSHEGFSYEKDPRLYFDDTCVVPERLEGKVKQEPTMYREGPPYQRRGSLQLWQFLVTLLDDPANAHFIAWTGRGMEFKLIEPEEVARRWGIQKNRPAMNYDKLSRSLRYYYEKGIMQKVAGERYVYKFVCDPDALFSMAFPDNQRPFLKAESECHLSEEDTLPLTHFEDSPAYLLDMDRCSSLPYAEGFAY
Method in brief: as §1

SPIC = biological target: T2, SPIC (Homo sapiens, UniProt Q8N5J4 1-248)
T2 sequence: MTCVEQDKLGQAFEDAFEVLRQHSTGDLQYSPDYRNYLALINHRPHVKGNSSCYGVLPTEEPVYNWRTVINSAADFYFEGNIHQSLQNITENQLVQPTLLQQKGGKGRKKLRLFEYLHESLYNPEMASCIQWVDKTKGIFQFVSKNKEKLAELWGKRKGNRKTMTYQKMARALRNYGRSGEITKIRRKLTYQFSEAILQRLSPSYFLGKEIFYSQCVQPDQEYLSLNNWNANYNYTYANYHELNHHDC
Method in brief: as §1

ELF4 = ELF4 (Homo sapiens, UniProt Q99607 1-663)
Sequence of ELF4 (Q99607 whole entry): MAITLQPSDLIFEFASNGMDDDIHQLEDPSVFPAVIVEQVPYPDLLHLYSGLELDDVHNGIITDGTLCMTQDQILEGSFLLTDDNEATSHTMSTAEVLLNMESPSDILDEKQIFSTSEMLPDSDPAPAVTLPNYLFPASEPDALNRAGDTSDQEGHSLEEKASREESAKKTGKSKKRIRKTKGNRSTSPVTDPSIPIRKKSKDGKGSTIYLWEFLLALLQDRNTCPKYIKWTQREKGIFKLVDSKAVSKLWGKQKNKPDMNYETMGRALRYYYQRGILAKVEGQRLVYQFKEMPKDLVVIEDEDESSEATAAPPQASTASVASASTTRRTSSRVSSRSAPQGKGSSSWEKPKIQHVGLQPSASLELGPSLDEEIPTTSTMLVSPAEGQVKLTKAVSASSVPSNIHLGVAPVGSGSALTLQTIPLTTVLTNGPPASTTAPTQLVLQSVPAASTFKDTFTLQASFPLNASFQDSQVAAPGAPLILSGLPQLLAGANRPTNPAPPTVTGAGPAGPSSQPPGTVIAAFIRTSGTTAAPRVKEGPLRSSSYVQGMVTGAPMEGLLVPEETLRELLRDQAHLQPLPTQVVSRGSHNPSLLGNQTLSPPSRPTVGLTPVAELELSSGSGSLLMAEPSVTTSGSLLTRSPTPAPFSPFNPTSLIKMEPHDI
Method in brief: as §1

ELK4 = biological target: T3, ELK4 (Homo sapiens, UniProt P28324-2 1-405)
T3 sequence: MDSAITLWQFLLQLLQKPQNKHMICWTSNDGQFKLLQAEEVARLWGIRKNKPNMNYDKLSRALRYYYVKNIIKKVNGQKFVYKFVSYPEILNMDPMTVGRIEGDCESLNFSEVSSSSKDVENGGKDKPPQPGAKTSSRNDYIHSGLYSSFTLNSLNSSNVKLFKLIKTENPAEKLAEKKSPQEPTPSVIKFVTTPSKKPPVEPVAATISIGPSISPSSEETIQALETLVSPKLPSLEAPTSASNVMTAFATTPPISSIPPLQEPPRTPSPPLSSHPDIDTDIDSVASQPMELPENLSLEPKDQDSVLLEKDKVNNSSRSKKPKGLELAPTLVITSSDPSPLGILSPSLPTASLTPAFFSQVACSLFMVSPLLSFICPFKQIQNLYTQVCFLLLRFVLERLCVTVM
Method in brief: as §1

ETV2 = biological target: T4, ETV2 (Homo sapiens, UniProt O00321 1-342)
T4 sequence: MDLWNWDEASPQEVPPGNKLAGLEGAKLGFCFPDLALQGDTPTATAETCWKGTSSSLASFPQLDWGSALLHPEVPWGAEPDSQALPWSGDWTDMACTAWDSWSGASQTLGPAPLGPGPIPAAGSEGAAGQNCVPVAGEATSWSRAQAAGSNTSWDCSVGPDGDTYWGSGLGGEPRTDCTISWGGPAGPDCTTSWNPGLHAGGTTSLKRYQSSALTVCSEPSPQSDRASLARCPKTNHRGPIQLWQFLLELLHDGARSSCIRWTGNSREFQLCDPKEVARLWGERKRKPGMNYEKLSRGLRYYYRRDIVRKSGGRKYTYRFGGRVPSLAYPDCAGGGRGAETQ
Method in brief: as §1

ELF3 = biological target: T5, ELF3 (Homo sapiens, UniProt P78545 1-371)
T5 sequence: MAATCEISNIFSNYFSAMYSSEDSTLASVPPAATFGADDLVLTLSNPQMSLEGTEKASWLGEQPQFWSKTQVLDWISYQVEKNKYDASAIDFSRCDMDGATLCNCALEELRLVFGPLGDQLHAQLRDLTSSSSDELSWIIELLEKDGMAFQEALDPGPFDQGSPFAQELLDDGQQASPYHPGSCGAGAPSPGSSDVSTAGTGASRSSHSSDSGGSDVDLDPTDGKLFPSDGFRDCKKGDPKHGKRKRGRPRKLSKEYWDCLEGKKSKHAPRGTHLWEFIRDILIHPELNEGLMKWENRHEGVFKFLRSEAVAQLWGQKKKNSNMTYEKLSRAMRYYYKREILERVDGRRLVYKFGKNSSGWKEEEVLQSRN
Method in brief: as §1

CRX = CRX (Homo sapiens, UniProt O43186 1-299)
Sequence of CRX (O43186 whole entry): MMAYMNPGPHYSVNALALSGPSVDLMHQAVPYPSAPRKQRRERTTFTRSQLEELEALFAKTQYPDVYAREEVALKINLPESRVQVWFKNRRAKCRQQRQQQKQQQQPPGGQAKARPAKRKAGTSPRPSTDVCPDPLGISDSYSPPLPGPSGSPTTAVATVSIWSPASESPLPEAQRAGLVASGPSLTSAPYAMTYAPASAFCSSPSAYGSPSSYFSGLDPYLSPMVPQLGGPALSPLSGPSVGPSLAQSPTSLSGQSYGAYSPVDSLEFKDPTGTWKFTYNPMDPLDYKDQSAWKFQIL
Method in brief: as §1

ETV1 = ETV1 (Homo sapiens, UniProt P50549 1-477)
Sequence of ETV1 (P50549 whole entry): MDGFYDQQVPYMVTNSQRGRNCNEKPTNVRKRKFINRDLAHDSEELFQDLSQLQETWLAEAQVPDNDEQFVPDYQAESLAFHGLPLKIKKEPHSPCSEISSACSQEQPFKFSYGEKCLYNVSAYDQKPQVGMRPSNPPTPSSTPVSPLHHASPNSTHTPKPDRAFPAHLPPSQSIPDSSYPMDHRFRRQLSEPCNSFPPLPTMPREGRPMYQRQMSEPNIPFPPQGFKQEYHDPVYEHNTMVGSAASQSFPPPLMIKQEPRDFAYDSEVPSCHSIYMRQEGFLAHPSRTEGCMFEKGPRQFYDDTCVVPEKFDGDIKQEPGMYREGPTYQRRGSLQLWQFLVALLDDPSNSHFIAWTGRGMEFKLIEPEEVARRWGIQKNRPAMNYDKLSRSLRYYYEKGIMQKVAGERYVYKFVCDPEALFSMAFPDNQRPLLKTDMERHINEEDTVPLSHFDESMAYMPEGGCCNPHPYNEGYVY
Method in brief: as §1

ERF = biological target: T6, ERF (Homo sapiens, UniProt P50548 1-548)
T6 sequence: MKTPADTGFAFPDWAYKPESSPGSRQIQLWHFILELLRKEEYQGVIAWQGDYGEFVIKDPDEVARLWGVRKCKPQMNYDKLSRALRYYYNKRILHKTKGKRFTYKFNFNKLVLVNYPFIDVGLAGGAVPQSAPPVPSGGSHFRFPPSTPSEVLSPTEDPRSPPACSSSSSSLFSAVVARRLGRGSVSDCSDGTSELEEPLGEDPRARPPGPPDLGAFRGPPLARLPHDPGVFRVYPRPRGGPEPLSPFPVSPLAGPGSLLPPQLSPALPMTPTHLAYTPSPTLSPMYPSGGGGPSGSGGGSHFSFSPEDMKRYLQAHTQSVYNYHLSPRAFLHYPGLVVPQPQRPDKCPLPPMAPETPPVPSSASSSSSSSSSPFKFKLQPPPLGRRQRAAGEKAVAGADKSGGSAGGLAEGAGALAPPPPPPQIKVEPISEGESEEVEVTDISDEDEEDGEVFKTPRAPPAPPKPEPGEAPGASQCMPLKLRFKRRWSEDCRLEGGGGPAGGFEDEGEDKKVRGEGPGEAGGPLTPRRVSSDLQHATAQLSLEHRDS
Method in brief: as §1

ETV3L = biological target: T7, ETV3L (Homo sapiens, UniProt Q6ZN32 1-361)
T7 sequence: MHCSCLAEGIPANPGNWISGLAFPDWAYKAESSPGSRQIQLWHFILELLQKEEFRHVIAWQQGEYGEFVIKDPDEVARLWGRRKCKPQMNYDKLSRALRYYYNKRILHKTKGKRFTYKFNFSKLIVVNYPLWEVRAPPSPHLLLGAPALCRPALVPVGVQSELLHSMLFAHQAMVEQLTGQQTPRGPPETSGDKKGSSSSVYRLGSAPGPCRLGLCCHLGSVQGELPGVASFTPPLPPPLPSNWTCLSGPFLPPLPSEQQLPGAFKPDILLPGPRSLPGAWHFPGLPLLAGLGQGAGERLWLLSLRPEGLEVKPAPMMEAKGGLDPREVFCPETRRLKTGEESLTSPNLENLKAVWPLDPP
Method in brief: as §1

ETS2 = biological target: T8, ETS2 (Homo sapiens, UniProt P15036 1-469)
T8 sequence: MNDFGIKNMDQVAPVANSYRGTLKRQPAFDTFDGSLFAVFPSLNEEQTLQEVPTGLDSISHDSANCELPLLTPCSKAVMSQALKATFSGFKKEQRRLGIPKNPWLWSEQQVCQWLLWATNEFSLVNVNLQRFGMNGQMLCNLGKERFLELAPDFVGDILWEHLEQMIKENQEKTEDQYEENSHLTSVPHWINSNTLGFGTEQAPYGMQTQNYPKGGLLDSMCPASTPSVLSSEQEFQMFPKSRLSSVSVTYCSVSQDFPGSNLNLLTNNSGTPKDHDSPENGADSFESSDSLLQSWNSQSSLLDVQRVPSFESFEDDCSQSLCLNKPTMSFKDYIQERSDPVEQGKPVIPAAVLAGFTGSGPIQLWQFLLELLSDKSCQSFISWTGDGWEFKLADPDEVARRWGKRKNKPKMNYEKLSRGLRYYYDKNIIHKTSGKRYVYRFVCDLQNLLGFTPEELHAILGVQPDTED
Method in brief: as §1

SPDEF = biological target: T9, SPDEF (Homo sapiens, UniProt O95238 1-335)
T9 sequence: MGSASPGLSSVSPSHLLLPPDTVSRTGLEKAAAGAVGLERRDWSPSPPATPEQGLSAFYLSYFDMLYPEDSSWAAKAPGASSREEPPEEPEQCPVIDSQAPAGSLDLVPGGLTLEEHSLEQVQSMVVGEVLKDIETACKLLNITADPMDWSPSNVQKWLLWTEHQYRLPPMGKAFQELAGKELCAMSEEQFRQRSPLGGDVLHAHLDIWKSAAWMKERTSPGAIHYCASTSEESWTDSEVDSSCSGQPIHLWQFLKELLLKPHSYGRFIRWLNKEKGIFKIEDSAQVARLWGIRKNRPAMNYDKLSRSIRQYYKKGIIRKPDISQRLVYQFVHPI
Method in brief: as §1

ETV7 = biological target: T10, ETV7 (Homo sapiens, UniProt Q9Y603 1-341)
T10 sequence: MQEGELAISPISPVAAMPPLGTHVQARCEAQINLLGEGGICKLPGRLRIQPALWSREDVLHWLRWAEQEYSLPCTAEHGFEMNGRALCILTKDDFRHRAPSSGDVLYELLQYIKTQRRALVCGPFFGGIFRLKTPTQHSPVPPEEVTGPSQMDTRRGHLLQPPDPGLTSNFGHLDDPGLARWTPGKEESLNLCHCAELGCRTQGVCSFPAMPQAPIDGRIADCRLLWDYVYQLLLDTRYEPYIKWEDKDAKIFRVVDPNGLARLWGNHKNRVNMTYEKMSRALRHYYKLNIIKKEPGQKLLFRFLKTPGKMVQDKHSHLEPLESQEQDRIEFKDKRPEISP
Method in brief: as §1

ELF5 = biological target: T11, ELF5 (Homo sapiens, UniProt Q9UKW6-2 1-255)
T11 sequence: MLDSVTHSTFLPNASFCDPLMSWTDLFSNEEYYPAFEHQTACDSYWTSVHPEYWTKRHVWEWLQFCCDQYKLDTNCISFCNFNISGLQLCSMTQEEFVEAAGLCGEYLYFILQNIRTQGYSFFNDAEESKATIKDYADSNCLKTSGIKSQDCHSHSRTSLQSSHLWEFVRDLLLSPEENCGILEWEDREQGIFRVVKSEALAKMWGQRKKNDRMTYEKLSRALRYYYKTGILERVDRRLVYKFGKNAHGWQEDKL
Method in brief: as §1

ETV3 = biological target: T12, ETV3 (Homo sapiens, UniProt P41162-2 1-143)
T12 sequence: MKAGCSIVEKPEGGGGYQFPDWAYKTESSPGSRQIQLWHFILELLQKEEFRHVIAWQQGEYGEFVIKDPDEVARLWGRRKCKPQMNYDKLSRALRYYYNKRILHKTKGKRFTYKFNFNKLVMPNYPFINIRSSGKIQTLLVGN
Method in brief: as §1

ETV6 = ETV6 (Homo sapiens, UniProt P41212 1-452)
Sequence of ETV6 (P41212 whole entry): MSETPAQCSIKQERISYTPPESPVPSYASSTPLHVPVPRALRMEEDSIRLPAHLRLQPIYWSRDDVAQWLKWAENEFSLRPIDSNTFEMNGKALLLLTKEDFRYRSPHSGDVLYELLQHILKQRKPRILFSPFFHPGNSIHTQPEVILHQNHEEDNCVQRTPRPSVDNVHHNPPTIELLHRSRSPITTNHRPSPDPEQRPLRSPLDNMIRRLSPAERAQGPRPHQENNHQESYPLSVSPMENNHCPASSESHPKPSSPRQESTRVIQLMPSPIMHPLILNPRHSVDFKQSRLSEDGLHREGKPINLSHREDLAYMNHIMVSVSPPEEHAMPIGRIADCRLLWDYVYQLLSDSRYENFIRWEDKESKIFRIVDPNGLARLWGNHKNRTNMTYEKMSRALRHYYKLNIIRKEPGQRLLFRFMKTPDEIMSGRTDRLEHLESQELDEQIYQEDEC
Method in brief: as §1

| Sequence | binding signal (FEV) | binding signal (ETV5) | binding signal (SPIC) | binding signal (ELF4) | binding signal (ELK4) | binding signal (ETV2) | binding signal (ELF3) | binding signal (CRX) | binding signal (ETV1) | binding signal (ERF) | binding signal (ETV3L) | binding signal (ETS2) | binding signal (SPDEF) | binding signal (ETV7) | binding signal (ELF5) | binding signal (ETV3) | binding signal (ETV6) |
| --- | --- | --- | --- | --- | --- | --- | --- | --- | --- | --- | --- | --- | --- | --- | --- | --- | --- |
| CCCCTG | 1.18 fold enrichment (6-mer frequency, TF over GST control) | 1.22 fold enrichment (6-mer frequency, TF over GST control) | 1.16 fold enrichment (6-mer frequency, TF over GST control) | 1.21 fold enrichment (6-mer frequency, TF over GST control) | 1.46 fold enrichment (6-mer frequency, TF over GST control) | 1.03 fold enrichment (6-mer frequency, TF over GST control) | 1.21 fold enrichment (6-mer frequency, TF over GST control) | 1.07 fold enrichment (6-mer frequency, TF over GST control) | 1.24 fold enrichment (6-mer frequency, TF over GST control) | 1.39 fold enrichment (6-mer frequency, TF over GST control) | 1.13 fold enrichment (6-mer frequency, TF over GST control) | 1.21 fold enrichment (6-mer frequency, TF over GST control) | 1.17 fold enrichment (6-mer frequency, TF over GST control) | 1.13 fold enrichment (6-mer frequency, TF over GST control) | 1.15 fold enrichment (6-mer frequency, TF over GST control) | 1.07 fold enrichment (6-mer frequency, TF over GST control) | 1.07 fold enrichment (6-mer frequency, TF over GST control) |
| TCACAT | 1.28 fold enrichment (6-mer frequency, TF over GST control) | 1.28 fold enrichment (6-mer frequency, TF over GST control) | 1.11 fold enrichment (6-mer frequency, TF over GST control) | 1.15 fold enrichment (6-mer frequency, TF over GST control) | 1.17 fold enrichment (6-mer frequency, TF over GST control) | 1.32 fold enrichment (6-mer frequency, TF over GST control) | 1.21 fold enrichment (6-mer frequency, TF over GST control) | 1.09 fold enrichment (6-mer frequency, TF over GST control) | 1.21 fold enrichment (6-mer frequency, TF over GST control) | 1.24 fold enrichment (6-mer frequency, TF over GST control) | 1.24 fold enrichment (6-mer frequency, TF over GST control) | 1.25 fold enrichment (6-mer frequency, TF over GST control) | 1.44 fold enrichment (6-mer frequency, TF over GST control) | 1.3 fold enrichment (6-mer frequency, TF over GST control) | 1.14 fold enrichment (6-mer frequency, TF over GST control) | 1.21 fold enrichment (6-mer frequency, TF over GST control) | 1.23 fold enrichment (6-mer frequency, TF over GST control) |
